Screening data deposited in PubChem BioAssay by The Scripps Research Institute Molecular Screening Center.
An excerpt weighted towards active compounds, which were near 2.3% of everything screened.
CHRM1 agonist = agonists of human M1 muscarinic receptor; CHO-K1 hM1, Fluo-8 calcium fluorescence, agonist mode; 0% DMSO, 100% acetylcholine EC100; activation, % at 3 µM; 360,000 tested, 0.33% active; AID 588814;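 active = activation above the run's mean compound activation plus 3 SD, cut at about 16% in these data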;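 note: peak over basal fluorescence ratio within a 140 s kinetic read after compound addition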
Target sequence (P11229 whole entry, looked up): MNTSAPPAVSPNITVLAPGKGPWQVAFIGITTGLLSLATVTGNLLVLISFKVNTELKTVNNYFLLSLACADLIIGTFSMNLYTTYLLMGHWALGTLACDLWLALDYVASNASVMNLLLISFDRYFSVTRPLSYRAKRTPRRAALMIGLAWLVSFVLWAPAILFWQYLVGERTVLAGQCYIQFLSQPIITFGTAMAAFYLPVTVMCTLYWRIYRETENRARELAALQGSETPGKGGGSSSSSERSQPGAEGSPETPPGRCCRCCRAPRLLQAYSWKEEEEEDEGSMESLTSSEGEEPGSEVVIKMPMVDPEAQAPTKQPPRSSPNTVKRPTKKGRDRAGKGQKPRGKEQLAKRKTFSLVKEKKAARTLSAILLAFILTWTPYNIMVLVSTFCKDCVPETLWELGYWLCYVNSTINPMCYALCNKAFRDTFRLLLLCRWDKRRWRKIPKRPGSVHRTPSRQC
CHRM1 PAM = positive allosteric modulators of human M1 muscarinic receptor | P11229 | CHO-K1 hM1, Fluo-8 calcium fluorescence, ACh EC20; 0% = ACh EC20, 100% = maximal ACh | activation, % at 3 µM | 360,000 tested, 0.088% active | AID 588819; in the data active = activation above about 19%, passing the limit was not always enough
M1 PAM parental = nonselective activator or artifact in parental CHO-K1 calcium assay; AID 602247; 360,000 tested, 0.02% active; activation, % at 3 µM; ATP EC20, Fluo-8 calcium fluorescence; 0% at ATP EC20, 100% at ATP max;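 active = activation above the run cutoff, the mean activation of all test compounds plus 3 SD, cut at about 40% in these data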;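 note: peak over basal fluorescence ratio in a 140 s read after ATP addition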
CHO-K1 Ca ag = counter-screen for M1 agonists: effect in parental CHO-K1 cells; Fluo-8 calcium fluorescence; scaled to maximal ATP response, vehicle zero; activation, % at 3 µM; 360,000 tested, 0.48% active; in the data active = activation above about 15%;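 note: untransfected CHO-K1 host cells lacking M1 receptor as counterscreen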
M1 antag = antagonists of human M1 muscarinic receptor | inhibition, % at 3 µM | AID 588852 | CHO-K1 hM1, Fluo-8 calcium fluorescence, ACh EC80 antagonist | P11229 | 360,000 tested, 1.3% active;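 active = percent inhibition above its own plate's cutoff, namely the mean of that plate's compound wells plus 3 SD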;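 note: peak over basal fluorescence ratio during 140 s after agonist addition; 0% = ACh EC80 plus DMSO and 100% = DMSO alone without agonist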
CHO-K1 Ca antag = counter-screen for M1 antagonists: effect in parental CHO-K1 cells. 360,000 tested, 0.6% active. AID 602250. inhibition, % at 3 µM. ATP-induced calcium, Fluo-8 fluorescence;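 active = inhibition above a per-plate cutoff, the plate's mean sample inhibition plus 3 SD, cut at about 24% in these data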;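 note: 0% = DMSO plus EC80 ATP and 100% = DMSO alone without ATP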
* marks the source's active call; other numbers are inactive results; . = no result given.

SMILES	CHRM1 agonist	CHRM1 PAM	M1 PAM parental	CHO-K1 Ca ag	M1 antag	CHO-K1 Ca antag
Nc1[nH]c(C(=O)c2ccccc2)c(-c2ccc(Cl)cc2)c1C(=O)NCc1ccccc1	.	.	0.6	-0.4	.	15.4
COc1ccc(S(=O)(=O)N(CC(=O)NCc2ccncc2)c2cc(C)cc(C)c2)cc1OC	-10.3	-0.6	10.9	3.6	-6.2	-7.6
O=C(C=Cc1ccccc1)c1cccs1	-5.3	8.4	-6.3	1.2	-14.7	2.1
CN(C)S(=O)(=O)c1ccc2oc(SCC(=O)c3c(N)n(C4CC4)c(=O)[nH]c3=O)nc2c1	-4.1	-3.2	9.9	20.4*	11.5	-15.0
Cc1ccc(CNC(=O)COc2cccc3c2OC(C)(C)C3)cc1	-3.3	-2.8	-9.8	-1.2	2.7	5.6
Cc1ccc(C(=O)c2cn[nH]c2-c2cc(Cl)ccc2O)cc1	-1.9	-4.2	16.4	18.5*	10.1	0.1
COc1cc(/C=C/C(=O)NC(C)C)ccc1OCc1ccccc1	-8.4	5.6	23.0	1.8	-3.4	-14.6
O=C1/C(=C/c2ccc(N3CCCC3)cc2)NC(=S)N1C1CC1	33.7*	-22.0	-10.6	56.2*	34.5*	44.7*
Cc1c2cnn(CC(=O)NC3CCCC3)c(=O)c2c(C)n1Cc1ccccc1	22.9*	9.3	-12.2	3.6	-7.4	-3.9
CC(C)Cn1c(-c2csc3c2CCCC3)n[nH]c1=S	-14.8	-34.0	-14.6	-0.3	44.0*	15.1
COc1ccc(CCNC(=O)C(=O)NCC2CCCN2S(=O)(=O)c2ccccc2)cc1 (centres undefined)	0.4	-8.7	-7.0	8.2	29.5*	14.5
COc1ccc(C(=O)N2CCc3ccccc3C2)cc1S(=O)(=O)N1CCCC1	3.1	5.3	-14.1	1.4	-1.4	1.0
O=C(Nc1cccc(C(=O)O)c1)/C(=C\c1ccc(F)cc1)NC(=O)c1ccco1	-3.3	10.9	17.4	1.7	-10.0	-20.5
COc1ccc(/C=C/CN2CCCC(CCC(=O)NCc3ccc(F)c(F)c3)C2)cc1 (centres undefined)	-13.6	-31.8	1.3	0.1	84.3*	0.3
CCOc1ccc(-n2nnc3c(=O)n(CC(=O)N4CCCc5ccccc54)cnc32)cc1	-10.0	-32.0	13.4	-0.7	74.3*	4.0
Cc1ccc2cc(C#N)c(SCC(=O)NNC(=O)Cc3ccccc3)nc2c1	3.2	14.4	-15.5	-0.4	-3.2	25.5*
CC(=O)Cc1c(C(=O)O)c(C)nn1-c1ccccc1	-6.3	0.0	-15.2	-0.5	2.8	25.6*
CCCCCc1c(-c2ccc(F)cc2F)ncn1CCc1ccccc1OC	.	.	23.9	2.4	.	-12.0
CN1CCCCC1CCN1c2ccccc2Sc2ccc(S(C)=O)cc21 (centres undefined)	-7.5	-25.3	20.6	-0.1	99.3*	-10.4
CCN(CC)CCNC(=O)c1ccc(NC(=O)c2ccccc2-c2ccc(C(F)(F)F)cc2)cc1	-10.8	-31.0	10.3	4.0	101.1*	-7.2
O=C(N1CCc2[nH]c3ccccc3c2C1)C(F)(F)F	45.7*	-11.6	-13.5	-0.1	7.6	7.7
COc1ccc(CCNC(=O)C2CC2)cc1	0.8	7.2	-22.5	-0.2	-7.7	27.9*
CCC1(c2ccc(F)cc2)NC(=O)N(CC(=O)c2cc(C)n(C3CC3)c2C)C1=O (centres undefined)	30.3*	1.0	28.1	25.6*	7.1	1.2
CC(C)(C)CC(C)(C)NC(=O)Nc1cccc([N+](=O)[O-])c1	1.3	-17.5	-22.1	13.3	31.5*	14.5
CCOC(=O)N1CCC(NC(=O)c2csc3c2CCCC3)CC1	-1.1	-3.2	4.5	0.2	-0.9	8.0
SMILES	CHRM1 agonist	CHRM1 PAM	M1 PAM parental	CHO-K1 Ca ag	M1 antag	CHO-K1 Ca antag
CCCCCCn1nc(C(=O)OCC(=O)c2c(N)n(C)c(=O)n(C)c2=O)c2ccccc2c1=O	-2.2	-16.6	-4.7	5.2	38.6*	3.6
N#Cc1ccccc1S(=O)(=O)N1CCN(C(=O)C2CCCC2)CC1	-6.0	7.1	12.6	1.8	-15.1	-11.6
Cc1ccc(/C=C2\CCC3=C2OC(N)=C(C#N)C3c2ccc(C)cc2)cc1 (centres undefined)	26.7*	-11.9	-12.3	15.7*	49.8*	34.7*
O=C(COc1ccc(S(=O)(=O)N2CCOCC2)cc1)NCc1ccccc1	-2.2	-7.4	-16.4	0.3	29.2*	21.7
CCN(CC)S(=O)(=O)c1ccc(N2CCN(c3ccccc3OC)CC2)c(N)c1	0.8	-17.8	-21.4	11.6	34.4*	16.9
CCn1nc(C)c(NC(=O)c2cnn3c(C(F)F)cc(-c4ccccc4)nc23)c1C	15.4	-0.5	14.5	1.6	0.0	-3.0
COc1ccc(CNc2ncc(-c3cccc([N+](=O)[O-])c3)n2C)c(OC)c1OC	-8.9	-28.1	-11.6	-0.8	54.0*	5.8
CCN1/C(=C/c2sc(-c3ccccc3C)c[n+]2C)Sc2ccccc21	-1.4	-17.4	-1.6	11.0	47.8*	34.4*
CCOC(=O)C1(Cc2ccccc2)CCCN(C(=O)c2ccc(-n3ccnc3)cc2)C1 (centres undefined)	-2.3	-2.3	-1.2	4.5	9.3	-1.9
O=C(COc1ccc(Br)cc1CO)Nc1ccc(S(=O)(=O)N2CCCC2)cc1	-3.4	-26.1	-22.6	3.7	58.3*	4.6
Cn1cc(CNC(=O)c2cc(-c3ccccc3)nc3ccc(Br)cc23)cn1	-8.0	-10.0	13.8	3.4	8.8	-6.8
CCN(c1ccc(NS(=O)(=O)c2cc(Cl)ccc2Cl)cc1)C(C)C	-12.7	-25.5	14.3	-0.1	75.5*	-13.3
CCN(CC)C(=O)N1c2ccccc2Sc2ccccc21	-7.5	1.9	3.1	-0.2	-7.4	-13.6
CCCCc1ccc(NC(=O)CSc2nc(=O)n(CCN(CC)CC)c3c2CCCC3)cc1	-7.7	-26.5	-9.8	3.6	65.6*	-3.3
Cc1ccc(S(=O)(=O)NCCNc2ccc([N+](=O)[O-])cc2)cc1	-1.4	-0.2	-8.0	2.7	3.4	-2.2
Cc1cc(Cl)ccc1NC(=S)NCCc1ccc(Cl)cc1	-2.5	-10.8	-8.9	1.8	21.7	25.5*
CCOC(=O)C1(C)CCCCN1C(=O)c1ccc(N(C)C)cc1 (centres undefined)	0.3	10.4	-2.5	-0.1	-12.6	17.6
CC/C(=N/N=C(/CC)c1ccc(O)cc1)c1ccc(O)cc1	-3.0	3.4	10.8	0.4	-3.9	-13.7
CCCS(=O)(=O)N1CCN(CC2CC3C=CC2C3)CC1 (centres undefined)	21.9*	-5.2	23.1	0.8	0.2	-17.5
Cc1sc2ncnc(N3CCC(C(=O)NNC(=O)COc4ccc(Cl)cc4)CC3)c2c1C	2.0	-9.5	-17.6	5.1	11.3	10.6
